In the library only some 3.1% were active in any assay of this set; here they are far more common.
DRD3 agonist = D3 dopamine receptor (human) agonism; max activation, %; AID 652048; 410,000 compounds, 0.58% hits; P35462; D3R DiscoveRx beta-arrestin cells, luminescence, 90 min; in the data active = max activation above about 30%
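Cells at 1500/well, incubated overnight, then treated with pinned compounds (dopamine as control) for 90 min at 37 degrees C. DiscoveRx reagent added for 30 - 60 minutes at room temperature; luminescence read.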
D3 antag = antagonists of human D3 dopamine receptor; P35462; D3R cells, DiscoveRx beta-arrestin luminescence, antagonist mode; hits give low values; max response, negative = inhibition, %; 360,000 compounds, 2.5% hits; AID 652054; in the data active = max response below about -50%; inconclusive = no clear call, values can overlap the other calls
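Cells expressing the human receptor were seeded at 1500 cells/well, incubated overnight at 37 degrees C in 5% CO2, then exposed to library compounds with dopamine controls for 90 minutes at 37 degrees C before luminescent detection.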
RGS4 inhibitor = blocks human RGS4-accelerated GTP hydrolysis. P49798. Transcreener GDP fluorescence polarization, RGS4-accelerated GTP hydrolysis. Potency, µM (highest dose often 114 µM), actives largely listed as inhibitors. 390,000 compounds, 0.039% hits; active = well fitted inhibition curve with a large enough effect; inconclusive = small, poorly fitted or top-dose-only effect; inactive = no such curve, though single readings can be large or run the other way; note: nearly all actives have a fitted effect of over 75% in size
Target sequence (P49798 whole entry, looked up): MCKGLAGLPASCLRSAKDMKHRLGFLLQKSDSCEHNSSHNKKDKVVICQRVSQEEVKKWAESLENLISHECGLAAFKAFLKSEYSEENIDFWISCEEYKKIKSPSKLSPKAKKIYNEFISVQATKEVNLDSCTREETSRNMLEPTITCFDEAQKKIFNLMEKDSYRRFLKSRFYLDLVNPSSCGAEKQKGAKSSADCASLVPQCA
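MLSMR compounds (23 nl, pin-transferred) preincubated 10 min at room temperature with a 500nM (2x) first reagent, then RGS4 at 900nM (2x) plus Transcreener GDP mix added; fluorescence polarization (620/688 nm) read before and after 90 min at 30 °C.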
uPA surface inh = blocks generation of uPA at the cell surface. cell surface uPA generation assay, qHTS. Potency, µM (top dose mostly 38.3 µM), usual class: inhibitors. 330,000 compounds, 0.31% hits; active = well fitted inhibition curve with a large enough effect; inconclusive = small, poorly fitted or top-dose-only effect; inactive = no such curve, though single readings can be large or run the other way; tested in mouse RAW 264.7 cells; note: nearly all actives have a fitted effect of over 55% in size
Large screens that a line does not name were inactive.

Cc1ccsc1C(=O)N1CCC1(C)C(=O)NS(=O)(=O)c1ccccc1C(F)(F)F (configuration not stated)	DRD3 agonist 99 (no result: RGS4 inhibitor, uPA surface inh)
C=CCOC(=O)/C(=C\c1ccccc1)NC(=O)c1ccco1	none
Cc1cc(=O)[nH]c(SCC(=O)c2ccc(O)c(O)c2)n1	DRD3 agonist 31
Cc1cc(C)cc(NC(=O)/C=C/c2ccc([N+](=O)[O-])s2)c1	none
COc1cc(C(=O)NCCOc2cc(C)cc(C)c2)cc(OC)c1OC	uPA surface inh 2.5µM
Cc1cccc(N2CCN(C(=O)c3cnn(-c4ccccc4)c3C3CCN(C(=O)OC(C)(C)C)CC3)CC2)c1C	none (no result: D3 antag, uPA surface inh)
CC1CCCCC1NC(=O)CN1C(=O)c2ccccc2S1(=O)=O (configuration not stated)	none
CCOc1ccc(NC(=O)CN2CCN(CC(=O)Nc3ccc(N(CC)CC)cc3)CC2)cc1	none (no result: D3 antag, uPA surface inh)
CCc1nc2ccc(C(=O)NC3CCN(Cc4ccccc4)CC3)cn2c1N(C)Cc1cccs1	D3 antag -77 (no result: RGS4 inhibitor, uPA surface inh)
CCN(CC)C(=O)c1[nH]cnc1C(=O)NCc1ccccc1	D3 antag -54
O=C(O)c1cccc(S(=O)(=O)N2CCC(n3nnc4cc(C(F)(F)F)ccc43)CC2)c1	D3 antag -76.0
Cc1ccc(S(=O)(=O)N2CCOCC2)cc1C(=O)O	none (no result: uPA surface inh)
O=C1C2CCCN2C(=O)N1CCCCN1CCN(c2ccccc2)CC1 (configuration not stated)	none
O=C1CCC/C(=N\NC(=O)c2ccc(COc3ccccc3-c3ccccc3)cc2)C1	none
Oc1c(Br)cc(Br)cc1/C=N/Nc1ccc(Cl)nn1	D3 antag -68
COC(=O)C1=C(C)NC(C)=C(C(=O)OCCCN2CCC(c3ccccc3)(c3ccccc3)CC2)[C@H]1c1cccc([N+](=O)[O-])c1	none (no result: DRD3 agonist, D3 antag, uPA surface inh)
CC1=C(C(=O)Nc2ccc(Cl)cc2)C(C(C)C)n2nc(SCc3ccc(Cl)cc3)nc2N1 (configuration not stated)	none (no result: D3 antag, uPA surface inh)
O=c1cc(C(F)(F)F)[nH]c2c(C(F)(F)F)cccc12	uPA surface inh inconclusive
Cc1ccc2[nH]c3c(=O)n(CC(=O)Nc4ccccc4N4CCN(C)CC4)ncc3c2c1	D3 antag -55
C[C@@H]1CCCCO[C@@H](CN(C)S(=O)(=O)c2ccccc2)[C@@H](C)CN([C@H](C)CO)C(=O)c2cc(NS(=O)(=O)c3ccc(F)cc3)ccc2O1	none (no result: RGS4 inhibitor, uPA surface inh)
CC(C)(C)c1ccc(C(=O)NNc2ncnc3c2cnn3-c2ccccc2)cc1	none (no result: D3 antag, uPA surface inh)
O=C(N/N=C(\c1ccccc1)c1ccccn1)c1ccccc1Cl	D3 antag inconclusive
Cc1cc(Sc2ccc([N+](=O)[O-])cn2)ccc1Br	none
Cc1ccc2nc(Nc3ccc4[nH]c(=O)[nH]c4c3)c(-n3nc(C)cc3C)nc2c1	DRD3 agonist 69
CCOc1c(OC(C)=O)ccc(/C=C2\N=C(SCC)SC2=O)c1[N+](=O)[O-]	D3 antag -70, RGS4 inhibitor inconclusive
Cc1ccc2c(c1)[C@H]1[C@H](CO2)[C@H](c2ccccc2)[C@]2(C)C(=O)Nc3cc(F)ccc3C(=O)N12	D3 antag inconclusive, uPA surface inh 7.1µM
COc1ccc(CNc2nc3ccccc3n2C(C)C)cc1	none
CC1CC(C)CN(S(=O)(=O)c2ccc3c(c2)CC(C)N3C(=O)C2CC2)C1 (configuration not stated)	D3 antag -110
O=C(C(Br)=Cc1ccccc1)c1ccccc1	D3 antag inconclusive, RGS4 inhibitor inconclusive, uPA surface inh inconclusive
CC(=O)c1ccc(NC(=O)c2cnc(N3CCCC3)nc2C)cc1	none (no result: D3 antag, uPA surface inh)
O=C1[C@H]2[C@@H](c3ccccc3)N[C@]3(CCCN(Cc4ccco4)C3=O)[C@H]2C(=O)N1Cc1ccccc1	D3 antag -56.0 (no result: RGS4 inhibitor, uPA surface inh)
Cc1ccc(C(C)(C)C)c(OCCOCCN2CCCC2)c1	D3 antag -54
COc1ccc(N2C(=O)C3ON(C4SC(=S)N(C)C4(C)C)C(c4ccc([N+](=O)[O-])cc4)C3C2=O)cc1 (configuration not stated)	D3 antag -65.0
COc1ccccc1/C=C/c1nc(C#N)c(N2CCCCCC2)o1	none (no result: D3 antag, uPA surface inh)
CCOC(=O)C1CCCN(c2nc3ccccc3nc2C(C#N)C(=O)OCC)C1 (configuration not stated)	D3 antag -53
